The structures appear in SMILES notation. Records with an inconclusive call do not appear. Entries that show only a call come without a potency. The source made the active and inactive calls. Calls come from the whole dose curve; as a rule, active = well fitted curve in the direction sought with a large enough effect; inconclusive = small, poorly fitted or top-dose-only effect, or another doubt; inactive = no such curve, though single readings can be large; an effect the other way counts as inactive or inconclusive.

One experiment in a line: qHTS for Inhibitors of Plasmodium falciparum (HB3) proliferation (AID 504318). Note: nearly all actives have a fitted effect of over 60% in size. The settings on record: P. falciparum HB3 in erythrocytes, SYBR Green DNA, 72 h; series mostly up to 7.21 µM. The method, boiled down:
(§1)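 Parasite growth measured as SYBR Green DNA fluorescence (ex 485, em 535 nm) after overnight lysis following 72 h culture at 37 °C, 0.3% parasitemia, 2.5% hematocrit. Values normalized against DMSO and 0.29 uM artemisinin controls, with plate-stack correction.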
On the technique in general: In qHTS, concentration-response curves come from the screen itself.
Take `COC1=C[C@H](C(=O)NCc2ccccn2)[C@@]2(C)Cc3ccccc3[C@@H]2CC1=O`: the Potency result was “inactive”. The same measure, in the same setting: next, `CC(Nc1oc(-c2ccccc2)nc1-c1ccccc1)c1ccccc1` (stereo not given): “inactive”; `C[C@@H]1C[C@H]2[C@@H](C)C(=O)N3[C@@H](C[C@@H](C)[C@@H]3c3ccccc3)[C@@H](C)C(=O)N2[C@H]1c1ccccc1`: “inactive”. `CC1(OC(=O)C2CCCC2)C(=O)C=C2C=C(c3ccc(C#N)cc3)OC=C2C1=O` (stereo not given): the Potency entry was “inactive”. For `COCC=CC1=CC2=CC(=O)C(C)(OC(=O)c3cnc4ccccc4n3)C(=O)C2=CN1CC(C)C` (stereo not given), the Potency result is “inactive”. As to `COC(=O)CCCC1=CC2=CC(=O)C(C)(OC(=O)c3cccs3)C(=O)C2=CN1C1CC1` (stereo not given), the Potency result was “inactive”. As to `CC1=CC[C@@H](COc2ccccc2)O[C@@]2(C1)C(=O)Nc1ccccc12`, the Potency result is “inactive”. For `CC(=O)c1ccc(OCc2ccccc2)c(C)c1O`, the Potency result is “inactive”. Regarding `COC(=O)CCCC1=CC2=C(c3ccccc3)C(=O)C(C)(OC(=O)C3CCCC3)C(=O)C2=CN1Cc1ccco1` (stereo not given), the Potency entry was “inactive”.

The next experiment in a line: qHTS for Inhibitors of Plasmodium falciparum (CP250) proliferation (AID 504320). The following applies: P. falciparum CP250 in erythrocytes, SYBR Green DNA, 72 h; series mostly up to 6.7 µM. Summed up:
as §1
As for `CCCCCCCC1=Cc2ccccc2C(C(C(=O)OC)C(=O)OC)N1C(=O)OC` (stereo not given), the Potency entry was “inactive”.

Consider `COCOc1c2c(c(OCOC)c3c(OCOC)cccc13)C(=NNS(=O)(=O)c1ccc(C)cc1)C1=C2CCCC1`, for which the Potency entry was “inactive”. Still for that read-out and setting: next, `COc1ccc2c(c1)[C@@]1(OCCC=C[C@@H]1C)C(=O)N2Cc1ccc(F)cc1`: “inactive”; `COC1=C[C@H](C(=O)NCc2ccccn2)[C@@]2(C)Cc3ccccc3[C@@H]2CC1=O`: “inactive”. With `CC(C)=CCCC(C)=CCN1C(=O)[C@@]2(C[C@@H](C)C[C@@H](C)O2)c2ccccc21`, the Potency result was “inactive”.

For `CCOC(=O)C1(C(=O)OCC)CC2=C(C=CC3=C(C=C2)CC(C(=O)OCC)(C(=O)OCC)C3)C1`, the Potency result was “inactive”. Regarding `COc1ccc2c(c1)[C@@H](NC(=O)C(F)(F)F)C1CCCCC21c1ccccc1` (stereo not given in full), the Potency result is “inactive”.

Regarding `CC(Nc1oc(-c2ccccc2)nc1-c1ccccc1)c1ccccc1` (stereo not given), the Potency result was “inactive”. Regarding `CC1=C[C@@H](C)O[C@@]2(C1)C(=O)Nc1cccc(Br)c12`, the Potency result is “inactive”. Consider `C[C@@H]1C[C@H]2[C@@H](C)C(=O)N3[C@@H](C[C@@H](C)[C@@H]3c3ccccc3)[C@@H](C)C(=O)N2[C@H]1c1ccccc1`, for which the Potency result is “inactive”. In the case of `COc1ccc(-c2nc3c(c4c2C[C@H](c2ccccc2)OC4)CN(S(=O)(=O)c2ccc(NC(C)=O)cc2)CC3)c(C)c1`, the Potency entry is “inactive”. For `CC1(OC(=O)C2CCCC2)C(=O)C=C2C=C(c3ccc(C#N)cc3)OC=C2C1=O` (stereo not given), the Potency entry was “inactive”. Still for that read-out and setting: next, `COCC=CC1=CC2=CC(=O)C(C)(OC(=O)c3cnc4ccccc4n3)C(=O)C2=CN1CC(C)C` (stereo not given): “inactive”; `CC(C)=CCCC(C)=CCON=C1C[C@@H](O)[C@@H](O)[C@@H]2[C@H]3C(=O)N(C[C@@H]4CCCO4)C(=O)[C@@H]3CC[C@@H]12`: “inactive”.

As to `C=CCN1C(=O)CC[C@@]23C1=NC(C(=O)OC)=C(C(=O)OC)[C@@H]2N(CC#CC)c1ccccc13`, the Potency entry was “inactive”. Turning to `CC(C)=CCCC(C)=CCN1C(=O)[C@]2(OCCC=C[C@H]2C)c2ccccc21`, the Potency result is “inactive”.

Turning to `COc1ccc2c(c1)C(=O)[C@H](OC(=O)N[C@H]1CCCc3ccccc31)[C@@H](c1ccc(OC)c(Br)c1)O2`, the Potency entry is “inactive”.

With `COC(=O)CCCC1=CC2=CC(=O)C(C)(OC(=O)c3cccs3)C(=O)C2=CN1C1CC1` (stereo not given), the Potency entry was “inactive”. Regarding `CCCCCCCC1=Cc2ccc(F)cc2C(C(C(=O)OC)C(=O)OC)N1C(=O)OC` (stereo not given), the Potency result was “inactive”. Turning to `C=C(C)C1CC23C(=O)[C@]4(C(=O)c5ccccc5)C[C@@]5(C)CCC(CC2C1(C)C)(C4=O)[C@@]35OC` (stereo not given in full), the Potency entry is “inactive”. As for `CCC=C1C(=O)[C@]2(C(=O)c3ccccc3)C[C@H]3CCC(CCC)(C2=O)[C@@]13OC`, the Potency entry was “inactive”. In the case of `CC1=CC[C@@H](COc2ccccc2)O[C@@]2(C1)C(=O)Nc1ccccc12`, the Potency result is “inactive”. Same read-out and setting: next, `COC1=C[C@H](C(=O)N2CCCC2)[C@H](C)[C@@H](c2ccccc2)CC1=O`: “inactive”; `CCOC(=O)CCN1C(=O)[C@@H]2[C@H]3[C@H](O)[C@H](O)CC(=NNC(=O)OCc4ccccc4)[C@@H]3CC[C@H]2C1=O`: “inactive”.

On to `C=CCN1c2ccccc2[C@]23CCC(=O)N(CCc4ccccn4)C2=NC(C(=O)OC)=C(C(=O)OC)[C@H]13`, for which the Potency entry was “inactive”. On the same count and under the same terms, next, `C[C@H](NC(=O)N1CCc2nc(-c3ccccc3)c3c(c2C1)CO[C@@H](C)C3)c1ccccc1`: “inactive”; `CC12C=C(C=Cc3ccc(C(F)(F)F)cc3)C(C)(C1)C(c1ccc(C(F)(F)F)cc1)CC2=O` (stereo not given): “inactive”. For the molecule `COc1ccc(COC(=O)NN=C2C[C@@H](O)[C@@H](O)[C@@H]3[C@H]4C(=O)N(c5cccc(Oc6ccccc6)c5)C(=O)[C@@H]4CC[C@H]23)cc1`, the Potency entry was “inactive”. Still for that read-out and setting: the entry for `CC(=O)c1ccc(OCc2ccccc2)c(C)c1O` is “inactive”; for `C=CCCCC=C(C)[C@H](OCc1ccc(OC)cc1)[C@H](CCC=C(C)C(N)=O)OC` it is “inactive”; for `COc1cc(C(CC2=C(c3ccccc3)Cc3ccccc32)NC(=O)C(F)(F)F)cc(OC)c1OC` (stereo not given) it is “inactive”. As for `CCCCCCCC1=Cc2ccccc2C(CC(=O)c2ccccc2)N1C(=O)OC` (stereo not given), the Potency entry was “inactive”. In the case of `Cc1ccccc1Nc1oc(-c2ccccc2)nc1C=Cc1ccccc1`, the Potency result is “inactive”. Consider `COc1ccc2c(c1)[C@H](C=Cc1ccccc1)[C@@H]([C@H](O)CO)O2`, for which the Potency entry is “inactive”. Consider `COC(=O)CCCC1=CC2=C(c3ccccc3)C(=O)C(C)(OC(=O)C3CCCC3)C(=O)C2=CN1Cc1ccco1` (stereo not given), for which the Potency result was “inactive”. On to `CCCCCCCC1Cc2ccccc2C(C(C(=O)OC)C(=O)OC)N1C(=O)OC` (stereo not given), for which the Potency result was “inactive”.

The values are drawn from PubChem BioAssay (NCATS).
